# According to the antibiotic and cytotoxicity screens of Wong et al. (2023):
# Among all 39,000 compounds or so, about 1,500 (3.8%) were called active. Only a selection was taken, and actives are over-represented in it overall.
# Test system: HSkMC (human skeletal muscle cells)
# Test: cytotoxicity call (relative viability < 0.9)
# Details: 10 µM
row,SMILES,cytotoxicity call
1,COC(=O)c1c(C(=O)OC)c2n(c(=O)c1-c1ccccc1)[C@@H]1c3ccccc3O[C@@](COCc3ccc(OC)cc3)([C@@H]1CO[Si](C)(C)C(C)(C)C)N2C,inactive
2,C[C@@H]1CN([C@@H](C)CO)C(=O)c2cc(NC(=O)C3CC3)ccc2O[C@@H]1CN(C)S(=O)(=O)c1ccc(F)cc1,inactive
3,C[C@H](CO)N1C[C@H](C)[C@@H](CN(C)S(=O)(=O)c2cccs2)OCCCC[C@H](C)Oc2ccc(NC(=O)Nc3ccc4c(c3)OCO4)cc2C1=O,active
4,NCC(=O)NCC(=O)O,inactive
5,CN(C)C(=O)c1ccc(-c2cccc(-c3nc(C(=O)NCc4ccccc4)cc4c3[C@@H](CCO)N([S@](=O)C(C)(C)C)C4)c2)cc1,inactive
6,Cc1ccc(S(=O)(=O)Nc2ccc3c(c2)CC(=O)N([C@H](C)CO)C[C@H](C)[C@H](CN(C)Cc2ccc(Cl)c(Cl)c2)O3)cc1,active
7,Cc1ccc(-c2cnc3c(c2)C(=O)N([C@@H](C)CO)C[C@H](C)[C@@H](CN(C)C(=O)Cc2ccncc2)O3)cc1,inactive
8,O=C(C[C@@H]1C=C[C@@H](NC(=O)c2cccc(F)c2)[C@@H](CO)O1)NCCN1CCCC1,inactive
9,O=C1CN(S(=O)(=O)Cc2ccccc2)C[C@H]2[C@@H](c3ccc(C#Cc4ccc(F)cc4)cc3)[C@H](CO)N12,inactive
10,C[C@H](CO)N1C[C@H](C)[C@@H](CN(C)C(=O)Nc2cccc3ccccc23)OCCCC[C@H](C)Oc2ccc(NC(=O)c3ccncc3)cc2C1=O,inactive
11,C[C@@H]1CN([C@@H](C)CO)S(=O)(=O)c2ccc(-c3cncnc3)cc2O[C@H]1CN(C)C(=O)C1CCCCC1,inactive
12,Cc1ccc(Nc2ncc3c(n2)N(C)C(=O)N(c2cc(NC(=O)c4cccc(C(F)(F)F)c4)ccc2C)C3)cn1,active
13,C[C@@H]1CCCCO[C@@H](CN(C)CC2CC2)[C@H](C)CN([C@H](C)CO)C(=O)c2cc(NC(=O)Nc3ccc(C(F)(F)F)cc3)ccc2O1,inactive
14,C[C@@H]1CCCCO[C@@H](CN(C)CC2CC2)[C@H](C)CN([C@@H](C)CO)C(=O)c2cc(NC(=O)Nc3ccc(C(F)(F)F)cc3)ccc2O1,inactive
15,CS(=O)(=O)Nc1ccc2c(c1)[C@@H]1C[C@H](CC(=O)NCc3ccc(-c4ccccc4)cc3)O[C@H](CO)[C@@H]1O2,inactive
16,CCS(=O)(=O)N[C@H]1C=C[C@@H](CC(=O)NCc2ccc(Cl)cc2)O[C@@H]1CO,inactive
17,O=C1[C@@H]2[C@H](C(=O)N1c1ccccc1)C13COC[C@H](c4ccccc4)N1C(=O)C2(C(=O)NCc1ccccc1)O3 (some centres not stated),inactive
18,C[C@@H]1CN([C@@H](C)CO)C(=O)Cc2cc(NC(=O)Nc3ccc(F)cc3)ccc2O[C@@H]1CN(C)Cc1ccc(Cl)c(Cl)c1,active

row,SMILES,cytotoxicity call
1,COCCOC(=O)N1C(=O)[C@@]2(c3cc(C#CCC(C(=O)OC)C(=O)OC)ccc31)[C@H](C(=O)N1CCc3cc(OC)c(OC)cc3C1)[C@H]1C(=O)O[C@H](c3ccccc3)[C@H](c3ccccc3)N1[C@@H]2c1ccccc1OCCO,inactive
2,COc1ccc2c3c([nH]c2c1)[C@H](CO)N(CC1CCCCC1)C[C@]13CCN(CC1)C(=O)Nc1cccc(c1)F,inactive
3,C[C@@H]1CN([C@H](C)CO)C(=O)c2cc(NC(=O)NC3CCCCC3)ccc2O[C@@H]1CN(C)Cc1ccc(Oc2ccccc2)cc1,inactive
4,C[C@@H]1CN([C@H](C)CO)C(=O)c2cc(NC(=O)NC3CCCCC3)ccc2O[C@@H]1CN(C)Cc1ccc(C(F)(F)F)cc1,inactive
5,C[C@@H]1CN([C@H](C)CO)C(=O)Cc2cc(NC(=O)Nc3ccccc3)ccc2O[C@H]1CN(C)Cc1ccc(-c2ccccc2)cc1,inactive
6,CC(C)=CCC1=C(O)C(=O)c2ccccc2C1=O,inactive
7,C[C@H](CO)N1C[C@H](C)[C@@H](CN(C)C(=O)Nc2ccc(C(F)(F)F)cc2)Oc2ccc(NC(=O)Nc3ccc(F)cc3)cc2C1=O,inactive
8,COc1ccc(S(=O)(=O)N(C)C[C@H]2Oc3ncc(C#CC4(O)CCCC4)cc3C(=O)N([C@@H](C)CO)C[C@@H]2C)cc1,inactive
9,Cc1ccc(S(=O)(=O)Nc2ccc3c(c2)CC(=O)N([C@@H](C)CO)C[C@H](C)[C@H](CN(C)Cc2ccc(C(F)(F)F)cc2)O3)cc1,active
10,COC(=O)C1=C(C)NC(C)=C(C(=O)OCCN(C)Cc2ccccc2)C1c1cccc([N+](=O)[O-])c1.Cl (configuration not stated),inactive
11,COc1ccc(S(=O)(=O)N(C)C[C@H]2OCCCC[C@@H](C)Oc3ccc(NC(=O)Nc4ccccc4)cc3C(=O)N([C@@H](C)CO)C[C@@H]2C)cc1,inactive
12,C[C@@H]1CCCCO[C@H](CN(C)C(=O)c2ccncc2)[C@@H](C)CN([C@H](C)CO)C(=O)c2cc(NC(=O)CCCCCC(=O)Nc3ccccc3N)ccc2O1,inactive
13,C[C@H]1CN([C@@H](C)CO)C(=O)c2cc(NS(=O)(=O)c3cn(C)cn3)ccc2O[C@H]1CN(C)C(=O)Nc1ccccc1,inactive
14,CC1=CC[C@H](C(C)(C)O)CC1,inactive
15,COc1ccc(NC(=O)Nc2ccc3c(c2)CC(=O)N([C@H](C)CO)C[C@@H](C)[C@@H](CN(C)Cc2ccc(C(F)(F)F)cc2)O3)cc1,active
16,CCOc1ccc(S(N)(=O)=O)cc1,inactive
17,O=C(C[C@@H]1CC[C@@H]2[C@H](COC[C@H](O)CN2S(=O)(=O)c2cccc(F)c2)O1)NCCCN1CCOCC1,inactive
18,C[C@H](CO)N1C[C@H](C)[C@H](CN(C)S(=O)(=O)c2ccc(C(F)(F)F)cc2)OCc2ccccc2-c2ccccc2C1=O,inactive
